This is a sample that favours compounds with a hit; in the whole collection about 12% have one here.
Sfp PPTase inh: Sfp phosphopantetheinyl transferase inhibition; Q9F4F7; Biochemical Sfp PPTase activity, qHTS; Potency, µM, for the others: largest response in the series, negative = inhibition, most hits filed as inhibitors; 310,000 tested, 3.5% active; AID 1490;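 note: the enzyme is Sfp with the accession as filed and its product quenches rhodamine fluorescence; 0% = enzyme reaction without inhibitor and -100% = no enzyme wells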
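With Hepes-Na pH 7.6 buffer containing 10 mM MgCl2, Sfp (15 nM) modified BHQ-2-YbbR (12.5 uM) using rhodamine-CoA (5 uM). Two reads 30 minutes apart at 525/598 nm yielded each well's rate.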
BAZ2B block: BAZ2B (human) inhibition | AlphaScreen BAZ2B-H3K14Ac peptide displacement | Potency, µM (top dose mostly 114 µM), for inactives: top-dose activity change, negative = inhibition, usual class: inhibitors | 360,000 tested, 4.4% active | AID 504333; note: % is set by controls: 0 for no effect and ±100 for the full control effect; nearly all actives have a fitted effect of over 60% in size
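Multi-concentration screen (max 110 uM) measuring displacement of acetylated histone H3 peptide from BAZ2B by AlphaScreen, using 50 nM protein, 50 nM peptide and 10 ug/mL streptavidin donor plus Ni-chelate acceptor beads.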
JMJD2A Tudor inh: blocks the human JMJD2A Tudor domain. 390,000 tested, 4.4% active. Potency, µM (series often up to 114 µM), for the others: at the highest dose activity change, negative = inhibition, most hits filed as inhibitors. AlphaScreen JMJD2A-Tudor / H3K4me3 peptide binding. O75164; note: % is set by controls: 0 for no effect and ±100 for the full control effect; nearly all actives have a fitted effect of over 50% in size
L3MBTL1 inh: L3MBTL1 (human) inhibition | Q9Y468 | AlphaScreen L3MBTL1–H3K9me1 peptide binding | Potency, µM (highest dose often 57.1 µM), without a hit: at the top dose activity, negative = inhibition, actives largely listed as inhibitors | 230,000 tested, 0.66% active; note: % is set by controls: 0 for no effect and ±100 for the full control effect; nearly all actives have a fitted effect of over 60% in size
Target sequence (Q9Y468 whole entry, looked up): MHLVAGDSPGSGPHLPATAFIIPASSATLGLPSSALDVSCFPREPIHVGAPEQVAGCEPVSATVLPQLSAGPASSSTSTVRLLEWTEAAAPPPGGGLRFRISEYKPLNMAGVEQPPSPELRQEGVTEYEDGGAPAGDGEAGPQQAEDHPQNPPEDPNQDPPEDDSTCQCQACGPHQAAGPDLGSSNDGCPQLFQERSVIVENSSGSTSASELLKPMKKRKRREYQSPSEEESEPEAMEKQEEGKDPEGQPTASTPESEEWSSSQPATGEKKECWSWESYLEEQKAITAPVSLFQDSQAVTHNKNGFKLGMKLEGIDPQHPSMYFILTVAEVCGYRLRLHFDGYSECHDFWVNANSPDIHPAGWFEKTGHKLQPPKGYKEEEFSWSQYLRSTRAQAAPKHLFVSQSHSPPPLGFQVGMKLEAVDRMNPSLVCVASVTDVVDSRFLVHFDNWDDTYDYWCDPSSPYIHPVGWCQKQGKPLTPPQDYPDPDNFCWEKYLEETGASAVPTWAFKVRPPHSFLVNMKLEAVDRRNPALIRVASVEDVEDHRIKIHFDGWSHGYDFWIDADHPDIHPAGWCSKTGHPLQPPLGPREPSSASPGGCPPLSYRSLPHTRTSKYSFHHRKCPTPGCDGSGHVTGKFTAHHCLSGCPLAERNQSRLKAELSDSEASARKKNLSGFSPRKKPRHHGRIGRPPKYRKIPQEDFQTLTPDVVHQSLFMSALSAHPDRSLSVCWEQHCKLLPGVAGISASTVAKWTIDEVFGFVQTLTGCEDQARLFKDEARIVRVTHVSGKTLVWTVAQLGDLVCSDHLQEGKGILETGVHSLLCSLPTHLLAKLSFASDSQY
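Read-out is AlphaScreen signal from streptavidin donor and nickel chelate acceptor beads (10 ug/mL final each) bridging L3MBTL1 (50 nM) and biotinylated K9-monomethylated H3(1-15) peptide (75 nM), after 30 min compound exposure at room temperature.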
G9a inh: blocks human histone lysine methyltransferase G9a | Q96KQ7 | G9a H3K9 monomethylation, AlphaScreen, 2 h | Potency, µM (highest dose often 102 µM), for inactives: at the top dose activity, negative = inhibition, usual class: inhibitors | 350,000 tested, 8.8% active; note: % is set by controls: 0 for no effect and ±100 for the full control effect; nearly all actives have a fitted effect of over 75% in size
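G9a (20 nM) preincubated 15 min RT with compounds, then 500 nM biotinylated H3K9 peptide and 20 uM SAM added; 2 h RT reaction. Monomethyl-H3K9 product detected by AlphaScreen with anti-H3K9me1 antibody, streptavidin donor and anti-rabbit IgG acceptor beads.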
HP1b chromo inh: HP1-beta chromodomain-methylated histone interaction inhibition. P83916. AID 540317. Potency, µM (highest dose often 114 µM), for the others: top-dose activity change, negative = inhibition, usual class: inhibitors. AlphaScreen HP1-beta / biotin-H3K9me3 peptide binding. 390,000 tested, 0.56% active; note: nearly all actives have a fitted effect of over 70% in size
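AlphaScreen: HP1-beta (50 nM) preformed 30 min with biotin-H3(1-18)K9me3 peptide (50 nM) in PBS pH 7.4, 0.01% Tween-20. Compound added for 30 min at RT, then streptavidin donor/nickel chelate acceptor beads (10 ug/mL) for 30 min.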
Numbers without * were called inactive; ? = inconclusive; nt = not tested or not shown; ! = a repeat was not active; [ ] = another dose, or the depositor's remark. Calls come from the whole dose curve; as a rule, active = well fitted curve in the direction sought with a large enough effect; inconclusive = small, poorly fitted or top-dose-only effect, or another doubt; inactive = no such curve, though single readings can be large; an effect the other way counts as inactive or inconclusive. Potency is the fitted concentration of half-maximal effect.

SMILES | Sfp PPTase inh | BAZ2B block | JMJD2A Tudor inh | L3MBTL1 inh | G9a inh | HP1b chromo inh
O=C(Nc1ccc(Cl)c(C(F)(F)F)c1)C(Cc1ccccc1)NS(=O)(=O)c1ccc(Br)s1 (stereo unspecified) | nt | -2% | -9% | nt | -25%[59 µM] | 22%
Cc1ccc(-n2cccc2/C=C2\C(=N)N3N=C(C(C)C)SC3=NC2=O)cc1 | -45% | ? | ? | -29% | ? | 1%
O=[N+]([O-])c1cc(C(F)(F)F)cc([N+](=O)[O-])c1Sc1n[nH]c(C(F)(F)F)n1 | 56µM* | -35% | 50µM* | -19% | nt | 43%
COc1cc2cc(C(c3nnnn3C3CCCC3)N3CCCCCC3)c(=O)[nH]c2cc1OC (stereo unspecified) | 3% | 6% | -14% | -6% | 13µM* | 20%
COc1cccc(CNC(=O)CSc2c3c(nc4ccc(Cl)cc24)CCCC3)c1OC | nt | nt | -7% | nt | 8%[59 µM] | 25%
Cn1c(=O)cc(OCC(=O)NCCCN2CCN(c3cccc(Cl)c3)CC2)c2ccccc21 | -7% | -29% | -35% | 1% | 50µM* | 17%
Cc1ccc(C(=S)N2CCCCCC2)cc1 | 45µM* | -18% | -23% | -4% | 10µM* | 16%
Cc1ccc2c(c1)-c1c(cnn1CC(=O)N1CCN(c3cccc(C(F)(F)F)c3)CC1)CO2 | nt | -11% | -30% | nt | -4%[59 µM] | 5%
CC(=O)C(=O)O | -13% | nt | nt | nt | nt | nt
CN(C)C(=O)COc1ccc(Br)cc1 | 6% | 7% | -21% | 7% | -8%[59 µM] | 7%
COc1ccc(C2=NS(=O)(=O)N(C)C(C(=O)Nc3ccc(C)cc3)=C2)cc1 | 3% | ? | -20% | -16% | ? | -3%
CC(=O)c1c(C(C)=O)c(C)n(-c2ccc(O)cc2)c1C | 11% | -39% | -29% | nt | -1%[59 µM] | 6%
CC(=O)C1=C(O)C(=O)N(c2ccccn2)C1c1ccccc1[N+](=O)[O-] (stereo unspecified) | -22% | ? | 20µM* | nt | ? | 29%
CN(Cc1nccs1)c1ncnc2ccc(-c3ccc4c(c3)OCO4)cc12 | nt | nt | 79µM* | nt | nt | nt
CC(Sc1nnc(N)s1)c1ccccc1Cl (stereo unspecified) | 17% | -1% | -4% | nt | 40µM* | 90%
COc1cc(-c2nc(Cn3nnc(C(=O)Nc4cc(C)cc(C)c4)c3C)c(C)o2)cc(OC)c1OC | nt | ? | -13% | nt | -34%[59 µM] | -10%
COc1ccc(/C=N/Nc2nc3ccccc3[nH]2)cc1OC | 22µM* | -39% | -23% | -4% | -9%[59 µM] | 6%
COc1ccc(N2COC3c4cccc5cccc(c45)C32)cc1 (stereo unspecified) | -14% | 45µM* | 63µM* | -26% | ? | -38%
Cc1c(C(=O)N2CCN(S(=O)(=O)c3ccc(F)cc3)CC2)oc2ccccc12 | nt | 0% | -15% | 0% | 50µM* | 17%
Cc1ccc(CNC(=O)c2ccc(CNS(=O)(=O)c3ccc4c(c3)C(C)(C)C(=O)N4C)cc2)o1 | 50µM* | -34% | -26% | 2% | 45µM* | 18%
CCc1n[nH]c(=S)n1/N=C/c1c(O)ccc2ccccc12 | -14% | -24% | 14µM* | -3%[2.29 µM] | ? | 37%
O=[N+]([O-])c1ccc2nc(SCc3cn4cccnc4n3)[nH]c2c1 | -21% | -1% | 9% | nt | ? | 49%
NC(C(=O)O)C(O)C(=O)O (stereo unspecified) | 9% | nt | nt | nt | nt | nt
CCOC(=O)CC(NC(=O)CCc1c(C)nc2c(c1C)c(=O)n(C)c(=O)n2C)c1ccc(OCC)c(OC)c1 (stereo unspecified) | nt | -12% | 0% | nt | 6%[59 µM] | 41%
Cc1c(C(=O)NCCN2CCOCC2)oc2ccc(Br)cc12 | nt | 50µM* | -10% | -5% | 18%[0.501 µM] | ?
SMILES | Sfp PPTase inh | BAZ2B block | JMJD2A Tudor inh | L3MBTL1 inh | G9a inh | HP1b chromo inh
CC(C)(C)C(=O)Cn1ncc(Cl)c(Cl)c1=O | 22% | 0% | -12% | 30% | -4% | 46%
O=C(c1cccc(N2C(=O)C3CC=CCC3C2=O)c1)N1CCCCCC1 (stereo unspecified) | -5% | 1% | -25% | 3% | 9%[59 µM] | 12%
Cc1noc(C)c1S(=O)(=O)N1CCCC(C(=O)Nc2ccc(C(C)C)cc2)C1 (stereo unspecified) | nt | nt | -18% | nt | -5%[59 µM] | 16%
Cc1oc(-c2ccccc2)nc1CSc1nnc(C)n2c1cc1sccc12 | nt | -16% | -15% | nt | -35%[59 µM] | 24%
Cc1ccc(NNC2CC(=O)N(c3cccc(Cl)c3)C2=O)cc1 (stereo unspecified) | -3% | ? | -33% | ? | 10µM* | 35%
C/C(=N\NC(=O)c1ccc(Cl)cc1)c1cccnc1 | -2% | -1% | -20% | nt | 7% | -18%
Cc1nc2c(-c3ccc(F)cc3)c(C)nn2c(C)c1CCC(=O)NCc1cccc(Cl)c1 | nt | -14% | -6% | nt | -1%[59 µM] | 35%
COC(=O)CC1=COC(O)C2C(CO)=CC[C@@H]12 (stereo partly specified) | 0% | nt | nt | nt | nt | nt
CCOc1ccccc1CNC(=O)c1cnc2sc(N3CCOCC3)nn2c1=O | nt | -7% | -25% | nt | 13%[59 µM] | -15%
O=C(COC(=O)CCc1nc2ccccc2n1-c1ccccc1)Nc1ccc(N2CCCCC2)cc1 | 0% | ? | -20% | -9% | 10µM* | -6%
COc1cc(/C=N/N2CCOCC2)ccc1OCc1ccccc1 | 9% | ? | ? | nt | -5% | -31%
COc1ccc2c(Sc3ccccc3)c(C(=O)NCCCN3CCCCC3)[nH]c2c1 | nt | ? | ? | nt | ? | 0%
CC1=C(c2ccc(C(C)C)cc2)S(=O)(=O)N=C1N1CCN(c2ccccc2F)CC1 | nt | -23% | -12% | nt | ? | 43%
CCOc1cccc(OCCOCCNC(C)(C)C)c1 | -25% | 45µM* | 22µM* | 6% | 14µM* | -51%
COc1cc(/C=N/Nc2ccc(C(=O)O)cc2)ccc1O | ? | 50µM* | ? | nt | ? | 50µM*
O=C(CSc1oc(-c2ccco2)nc1S(=O)(=O)c1ccc(F)cc1)NCC1CCCO1 (stereo unspecified) | -12% | 11% | -17% | -22%[11.4 µM] | ? | 3%
COC(=O)C1=C(C)N(c2ccc(F)cc2)C(=O)C1 | 12% | 12% | -11%[57.1 µM] | 4% | 45µM* | 61%
COCc1nn2cc(-c3ccc(C)cc3)nc2s1 | nt | -18% | -6% | nt | -4%[59 µM] | 50%
Cc1cc(=O)[nH]c(SCC(=O)Nc2nc(-c3ccccc3)cs2)n1 | -6% | ? | -20% | -7% | 50µM* | 15%
